Laboratory results from PubChem BioAssay (EPA / NIEHS).
Records with an inconclusive call do not appear. Calls of active or inactive are those of the source. Rule for the calls: active = hit-call score of the fitted dose curve at least 0.9, where 1 is the maximum; inconclusive = response in the unintended direction; inactive = score below 0.9.

Each compound was assayed against Retinoic acid receptor RXR-alpha (Homo sapiens) (UniProt P19793) (assay: ATG_RXRa_TRANS: Attagene TRANS-FACTORIAL HepG2 Assay for human Retinoid X Receptor alpha (RXRa) (AID 2283012)).
Retinoic acid receptor RXR-alpha (Homo sapiens), sequence (P19793 whole entry, looked up): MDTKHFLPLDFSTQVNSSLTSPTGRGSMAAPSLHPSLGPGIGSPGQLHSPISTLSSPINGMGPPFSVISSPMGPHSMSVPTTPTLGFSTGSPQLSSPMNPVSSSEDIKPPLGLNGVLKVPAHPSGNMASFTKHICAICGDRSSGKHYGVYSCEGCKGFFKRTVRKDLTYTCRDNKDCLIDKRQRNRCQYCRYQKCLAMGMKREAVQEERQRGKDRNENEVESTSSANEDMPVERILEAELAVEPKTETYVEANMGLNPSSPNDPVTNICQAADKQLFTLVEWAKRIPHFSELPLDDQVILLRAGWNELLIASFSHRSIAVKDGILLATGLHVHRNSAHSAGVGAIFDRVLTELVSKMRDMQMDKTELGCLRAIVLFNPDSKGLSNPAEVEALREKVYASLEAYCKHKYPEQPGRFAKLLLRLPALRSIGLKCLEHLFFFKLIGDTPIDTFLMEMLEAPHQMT
Experimental: ATG_TRANS is a cell-based, multiplexed-readout assay that uses HepG2, a human liver cell line, with measurements taken at 24 hours after chemical dosing in a 24-well plate.ATG_RXRa_TRANS is one of 30 assay component(s) measured or calculated from the ATG_TRANS assay. It is designed to make measurements of mRNA induction, a form of inducible reporter, as detected with fluorescence intensity signals by Reverse transcription polymerase chain reaction (RT-PCR) and Capillary electrophoresis technology.Data from the assay component ATG_RXRa_TRANS was analyzed into 1 assay endpoint. This assay endpoint, ATG_RXRa_TRANS, was analyzed in the positive analysis fitting direction relative to DMSO as the negative control and baseline of activity. Using a type of inducible reporter, measures of mRNA for gain-of-signal activity can be used to understand the reporter gene at the transcription factor-level as they relate to the gene RXRA. Furthermore, this assay endpoint can be referred to as a primary readout, because this assay has produced multiple assay endpoints where this one serves a reporter gene function. To generalize the intended target to other relatable targets, this assay endpoint is annotated to the nuclear receptor intended target family, where the subfamily is non-steroidal.
Human liver HepG2 cells are transiently transfected with multiple reporter transcription units (MRTUs) in 6-well plates using FuGene 6 reagent (Roche; 3 ml FuGene/1 mg DNA). The MRTU constructs are regulated by a cis-regulating element (promoter). […] A major difference between the CIS and TRANS system is that in CIS activities of endogenous TFs are measured, whereas the TRANS assay evaluates changes in activities of exogenous, chimeric NR-Gal4 proteins. […] At the end of 24 hour incubation, total RNA was isolated using TriZol reagent (Invitrogen). The isolated RNA is then reverse-transcribed using oligo(dT) primer and Mo-MLV reverse transcriptase (Invitrogen) with DNAse I (Ambion) treatment for 30 min. The one-tenth of the produced cDNA was amplified by PCR using Taq DNA polymerase (Invitrogen) and two reporter sequence-specific primers. The PCR products were fluorescently labeled by primer extension with 6-arboxyfluorescein (6-FAM) 5'-labeled reporter sequence-specific primer (2 min at 95 C, 20 s at 68 C and 10 min at 72 C) and these products were digested with 5U of HpaI (New England Biolabs) for 2h at 37 C. The fragments were purified using Qiaquick PCR columns (Qiagen), analyzed on an ABI 3130xL genetic analyzer (Applied Biosystems) with peak positions identified by using a set of X-rhodamine (ROX)-labeled MapMarker1000 molecular weight standards (BioVentures). The raw capillary electrophoresis data was processed using Attagraph software (Attagene).

SMILES	outcome	AC50
Cc1ccc(N)cc1N	inactive	–
Clc1ccc(Oc2ccccc2)cc1	inactive	–
CNC(=O)Oc1ccc(N(C)C)c(C)c1	inactive	–
ClC(Cl)(Cl)c1ccccc1	inactive	–
CCCCC(CC)COP(=O)(Oc1ccccc1)Oc1ccccc1 (stereo not given)	inactive	–
O=C(O)CF	inactive	–
OCC(F)(F)OC(F)(F)C(F)(F)OC(F)(F)C(F)(F)OC(F)(F)CO	inactive	–
Cc1c([N+](=O)[O-])cc2c(c1[N+](=O)[O-])C(C)(C)CC2(C)C	–	8.24 µM (active)
O=c1ssc(Cl)c1Cl	inactive	–
C=CC(=O)OCC(F)(F)C(F)F	inactive	–
NC(=O)C(F)(F)C(F)(F)F	inactive	–
O=C(O)C(Cl)Cl	inactive	–
CC(O)C(F)(F)C(F)(F)F (stereo not given)	inactive	–
O=C(O)C=CC(F)(C(F)(F)F)C(F)(F)F	inactive	–
CCCCCCCc1ccc(O)cc1	inactive	–
c1ccc2c(c1)Nc1ccccc1S2	inactive	–
Nc1ccc2ccccc2c1	inactive	–
Oc1ccc(I)cc1	inactive	–
CC(C)(C)c1ccccc1OP(=O)(Oc1ccccc1)Oc1ccccc1	inactive	–
ClC(Cl)c1ccccc1	inactive	–

SMILES	outcome	AC50
CCOc1ccc(C(C)(C)COCc2cccc(Oc3ccccc3)c2)cc1	inactive	–
O=c1[nH]c2ccccc2c(=O)o1	inactive	–
CCOP(=S)(OCC)SCS(=O)(=O)CC	inactive	–
O=P(Oc1ccccc1)(Oc1ccccc1)Oc1ccccc1	inactive	–
CC(Cl)(Cl)C(=O)O	inactive	–
CC1(C)CN=C(NN=C(/C=C/c2ccc(C(F)(F)F)cc2)/C=C/c2ccc(C(F)(F)F)cc2)NC1	inactive	–
Nc1ccc([N+](=O)[O-])cc1Cl	inactive	–
COP(N)(=S)OC	inactive	–
O=S(=O)(F)C(F)(F)C(F)(F)C(F)(F)C(F)(F)C(F)(F)C(F)(F)C(F)(F)C(F)(F)F	inactive	–
CCOP(=S)(NC(C)C)Oc1ccccc1C(=O)OC(C)C (stereo not given)	inactive	–
Nc1cc2c3c(c1)C(c1ccccc1)=N[C@@H](NC(=O)c1cccnc1)C(=O)N3CC2	inactive	–
CCCCC(CC)COC(=O)c1c(Br)c(Br)c(Br)c(Br)c1C(=O)OCC(CC)CCCC (stereo not given)	inactive	–
O=C(O)C(F)(OC(F)(F)C(F)(F)C(F)(F)F)C(F)(F)F (stereo not given)	inactive	–
C/C(=N\NC(=O)Nc1cc(F)cc(F)c1)c1ncccc1C(=O)O	inactive	–
OCC(F)(F)OC(F)(F)C(F)(F)OC(F)(F)C(F)(F)OC(F)(F)F	inactive	–
CCOP(=S)(OCC)SCSc1ccc(Cl)cc1	inactive	–
N#Cc1ccc(O)cc1	inactive	–
O=[N+]([O-])c1cc(Cl)ccc1Cl	inactive	–
ClC(Cl)=C(c1ccc(Cl)cc1)c1ccccc1Cl	inactive	–
COP(=O)(CCC(=O)NCO)OC	inactive	–
